Shown are actives, neighbours in structure and some others; about 2.9% of the full set was active somewhere.
LMP1 NFkB inh – Epstein-Barr LMP1 NF-kappaB reporter inhibition; 0.69% of 350,000 active; inhibition, % at 12.5 µM; LMP1-induced NF-kappaB luciferase reporter cells, luminescence; AID 504558; in the data active = inhibition above about 41%;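 also: 0% = neutral control wells and 100% = reference inhibitor control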
KKLEB cytotox – CF airway cell cytotoxicity counter-screen. 0.36% of 360,000 active. KKLEB CF airway cells viability, ATPlite luminescence, overnight; hits give low values; cells stimulated with P. aeruginosa culture filtrate. activity change (cytotoxicity), % at 5 µM;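 active = corrected activity change at or below -50% at 5 µM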
HIF-2a inh – blocks HIF-2a reporter activity; 786-0 RCC cells HIF-2a reporter, luciferase luminescence, overnight; inhibition, % at 18.8 µM; 0.72% of 360,000 active;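 active = inhibition of the luminescence signal of 40% or more relative to plate controls, in a single-dose primary screen at 18.75 µM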
Peg3 prom inh-1 – reduces Peg3 promoter-driven luciferase expression in HeLa; HeLa PEG-Prom luciferase reporter, luminescence, overnight; inhibition, % at 20 µM; 1.7% of 360,000 active; AID 588405;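 active = inhibition of at least 50% at 20 µM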
CF NFkB inh – blocks PAF-induced NF-kB reporter in cystic fibrosis cells; KKLEB NF-kB-GFP reporter, GFP fluorescence overnight; inhibition, % at 5 µM; 0.86% of 360,000 active; AID 588850;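 active = at least 50% inhibition at 5 µM, scaled per plate between neutral and stimulator controls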;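 also: PAF is a Pseudomonas aeruginosa culture filtrate used as stimulus; plate controls were PAF-stimulated DMSO wells for no effect and unstimulated DMSO wells for full effect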
Shn3 3UTR inh – inhibitors of Schnurri-3 3'UTR reporter in osteoblasts; 0.52% of 360,000 active; AID 588674; Clone20 osteoblast Shn3 3'UTR firefly luciferase, 24 h; inhibition, % at 12.5 µM;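 active = mean inhibition of at least 75% with every replicate also reaching 75%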;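 also: 0% = median of neutral control wells and 100% = pilot-screen positive control compound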
Peg3 prom inh-2 – confirmation of Peg3 promoter inhibitors; shares compounds with Peg3 prom inh-1; HeLa PEG-Prom luciferase reporter, luminescence, overnight; inhibition, % at 20 µM; 84% of 1,300 active; AID 602417;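 active = at 20 µM dose, 40% or more inhibition averaged across four replicates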
Numbers without * were called inactive; · = not tested or not shown; ! = not active in a repeat.

SMILES	LMP1 NFkB inh	KKLEB cytotox	HIF-2a inh	Peg3 prom inh-1	CF NFkB inh	Shn3 3UTR inh	others
Cn1c(O)c(C=NCCCCCCCCCCC(=O)O)c(=O)n(C)c1=O	-3	-2	17	-6	4	2
CN(CCc1ccccc1)Cc1c[nH]c2ccccc12	33	-3	12	69*	-31	36
Cc1[nH]nc2ccc(-c3cncc(OC[C@@H](N)Cc4c[nH]c5ccccc45)c3)cc12	90*	-87*	75*	100*	85*	96*
Cc1ccc(N(C)C(=O)Oc2ccc(C(=O)c3ccc(Cl)cc3)cc2)cc1	7	-8	-14	14	10	40
CCOC(=O)[C@]12Cc3cc(C)ccc3[C@H]1N(CCC(=O)OC)C(=O)c1cc(OC)ccc12	·	·	23	·	·	·
c1ccc2c(c1)CSc1ccccc1C2C1=NCCN1 (stereo not drawn)	-5	-16	5	16	31	-9
C[N+]1(C)[C@@H]2CC[C@H]1CC(OC(=O)C(c1ccccc1)c1ccccc1)C2 (stereo partly drawn)	-2	1	12	12	-2	-12
C=C(CO)CC1CC(O)[C@]2(C)OC3CC4OC5C[C@]6(C)O[C@]7(C)CCC8OC9C[C@]%10(C)OC%11C(C)=CC(=O)OC%11CC%10OC9C[C@@H](C)C8OC7CC6O[C@]5(C)C/C=C\C4OC3CC2O1 (stereo partly drawn)	3	3	-1	7	-6	8
N=c1c2c(n(Cc3ccc(Cl)cc3Cl)c3c1CCC3)CCCC2	37	7	11	28	-7	86*
CC(C)COC(=O)c1ccccc1C(=O)OCC(C)C	-8	8	-1	15	7	2
O=C1CC(N2CC2)C(=O)N1c1ccccc1 (stereo not drawn)	2	-6	-9	6	-1	-4
CC(=NNC(=S)N1CC2CCC(CC2)C1)c1nccs1	73*	-26	-251	-31	67*	93*
COc1cc2c(cc1OC)[C@@H]1C(=O)c3ccc4c(c3O[C@@H]1CO2)C[C@H](C(C)C)O4	7	2	4	29	1	78
COc1ccc(N=C2SCCCN2C)cc1	-1	-1	5	8	14	-10
CCOC(=O)c1[nH]ncc1CN1CCCC(C(=O)c2cccc(Cl)c2)C1 (stereo not drawn)	4	4	2	1	2	9
CCOC(=O)C1=C(NC(=S)NC(=O)c2ccccc2)c2ccccc2CC12CCCC2	16	-1	0	50*	16	50
COc1cc(C)c(CNCCc2c[nH]c3ccccc23)cc1C	2	-9	17	95*	22	39
CN(C)[C@@H]1C(=O)C(C(N)=O)=C(O)[C@@]2(O)C(=O)C3=C(O)c4c(O)cccc4[C@@](C)(O)[C@H]3[C@H](O)[C@@H]12	90*!	8	9	12	2	-4
CCOc1c(Cl)cc(CNCCc2c[nH]c3ccccc23)cc1OC	-7	-8	-1	60*	18	·
Cc1cc(C)cc(N2C(=O)NC(=O)/C(=C\c3cccn3-c3ccccc3)C2=O)c1	9	5	43*	75*	28	74
Cn1c(=O)[nH]c2nncnc2c1=O	0	12	16	-6	-15	2
O=c1[nH]c2ccccc2n1C1CCN(C(CCc2ccccc2)c2nnnn2-c2ccc3c(c2)OCCO3)CC1 (stereo not drawn)	·	-90*	-33	90*	60*	60
CCN(CC)CCCNC(=O)c1c(O)c2ccccc2n(Cc2ccccc2)c1=O	-7	-6	5	54*	8	3
O=c1c2ccccc2nc(N2CCCC2)n1-c1ccc(Cl)cc1	2	-19	25	33	0	6
CCC1(CC)C(=O)N(C)C(=O)NC1=NC	3	-2	15	5	-19	-2
SMILES	LMP1 NFkB inh	KKLEB cytotox	HIF-2a inh	Peg3 prom inh-1	CF NFkB inh	Shn3 3UTR inh	others
OC(CN1CCOCC1)c1csc2ccccc12 (stereo not drawn)	8	-12	21	10	-5	-23
O=c1[nH]c2ccccc2n1C1CCN(C(c2ccnc3ccccc23)c2nnnn2-c2ccc3c(c2)OCCO3)CC1 (stereo not drawn)	·	-70*	-19	62*	77*	3
OC(Cn1c2ccccc2c2ccccc21)C[n+]1cccc2ccccc21 (stereo not drawn)	-7	-14	14	59*	11	18
CCN(CC)S(=O)(=O)c1ccc(NN=C(C#N)C#N)cc1	32	5	3	6	67*	-3
COc1ccc(CNCCc2ccccc2F)c(OC)c1C	2	-7	3	-14	13	16
CCC(c1nnnn1-c1ccc(OC)cc1)N1CCC(n2c(=O)[nH]c3ccccc32)CC1 (stereo not drawn)	·	8	4	23	-2	9
CCN1/C(=C\C=C\C2=[N+](CC)c3ccccc3C2(C)C)C(C)(C)c2ccccc21	71*	-36	74*	97*	-26	96*
C=C(C=O)CC1CC(O)[C@]2(C)OC3CC4OC5C[C@]6(C)O[C@]7(C)CCC8OC9C[C@]%10(C)OC%11C(C)=CC(=O)OC%11CC%10OC9C[C@@H](C)C8OC7CC6O[C@]5(C)CC5OC5C4OC3CC2O1 (stereo partly drawn)	74*	-70*	94*	100*	91*	59
CN1C(=O)/C(=C/c2cccn2-c2ccc3ccccc3c2)C(=O)NC1=S	19	5	-1	92*	41	29
COC12C(COC(N)=O)C3=C(C(=O)C(C)=C(N)C3=O)N1CC1C2N1C (stereo not drawn)	63*	12	10	-21	-28	28
CCOc1cc(CNCCc2c[nH]c3ccccc23)cc(Cl)c1OCC	-11	0	21	95*	0	-12
CC[n+]1c(-c2ccccc2)c2cc(N)ccc2c2ccc(N)cc21	6	0	2	55*	-66	40	Peg3 prom inh-2=87*
CC(=O)OC(C)(C)/C=C/C(=O)[C@](C)(O)[C@H]1[C@H](O)C[C@@]2(C)[C@@H]3CC=C4[C@H](C[C@H](O)C(=O)C4(C)C)[C@]3(C)C(=O)C[C@]12C	51*	-86*	79*	103*	84*	98*
